# Laboratory results as given in PubChem BioAssay.
# Active and inactive are the calls of the source.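 How the source made its calls, unless noted: active means visually confirmed hit in the image check and inhibition above 20%; inconclusive means visually confirmed hit but inhibition not above 20%; inactive means no visual hit in the image check.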
# Key:
# [1] = inhibitors of TNFa-induced NFkB p65 translocation, primary screen, imaging, HUVEC, MLSMR starter and 10KST1 sets (AID 438;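 active means inhibition above 20% together with a positive visual image hit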;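 further: compound added about 3h40 before a 20 min TNFalpha stimulation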;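 on inhibition: signal is the nuclear over cytoplasmic p65 intensity ratio per well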); conditions: HUVEC TNFa-induced p65 nuclear translocation; cell count: measured here: nuclei count (cytotoxicity indicator), at 2.08 µM; inhibition: at 2 µM, stronger effect = higher value, 0% TNFa-plus-vehicle, 100% no-TNFa wells
# [2] = inhibitors of mutant huntingtin aggregation, primary screen, imaging, exon1htt(103Q)mCFP cells, high-content imaging (AID 483;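 active means visual image review flags a hit and inhibition of aggregation exceeds 20%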;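 further: compound exposure lasted 3 days before fixation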;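 on nuclei count: percent of the per-plate median nuclei count of sample wells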); conditions: exon1htt(103Q)mCFP cell line, aggregate imaging, at 2 µM; inhibition of aggregation: stronger effect = higher value; nuclei count: measured here: cell count, toxicity
# [3] = inhibitors of E-selectin induction by TNFa, primary screen, imaging, HUVEC, immunofluorescence, MLSMR starter and 10KST1 sets (AID 487); conditions: HUVEC TNFalpha-induced E-selectin immunofluorescence imaging, at 2 µM; inhibition: stronger effect = higher value; nuclei count: measured here: cell number, toxicity;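 on inhibition: signal is fraction of cell area covered by stained E-selectin grains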;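 on nuclei count: 100% = median nuclei count of all wells on the same plate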
# [4] = target: Voltage-gated potassium channel subunit beta-2 (Rattus norvegicus) (UniProt P62483); test: KvBeta enzyme negative modulators, primary screen, biochemical, NADPH fluorescence (AID 622;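 active means fluorescence slope higher than the sample average by over 3 SD, cut at about -0.22 in these data, passing the limit was not always enough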;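 further: slope of raw intensity against log time taken from 70 to 1610 s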); conditions: recombinant KvBeta, 4-cyanobenzaldehyde reduction, at 10 µM, stronger effect = higher value
# [5] = target: Voltage-gated potassium channel subunit beta-2 (Rattus norvegicus) (UniProt P62483); test: KvBeta positive modulators, primary screen, biochemical, NADPH fluorescence (AID 623;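 active means NADPH fluorescence slope more negative than the mean of all samples by about 3 SD, 99.7% confidence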;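 further: fluorescence intensity change per second fitted from 20 to 320 s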); conditions: Recombinant KvBeta, NADPH fluorescence decrease slope, 10 min; at 10 µM; stronger effect = lower value
# [6] = target: Alpha-2C adrenergic receptor (Homo sapiens) (UniProt P18825); test: modulators of alpha2C/GIRK thallium flux, primary screen, cell-based, HEK293 alpha2C/GIRK1/2 (AID 624;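 active means fluorescence slope after compound addition differing from the mean of all screened samples at 99.7% confidence, in either direction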;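 further: slope of fluorescence ratio to pre-addition baseline per second over 15 to 24 s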); conditions: thallium flux BTC fluorescence, at 10 µM, actives lie on both sides
# [7] = inhibitors of Sendai virus-induced IRF3 signaling, primary screen, TLR/RLR signaling modifier project, cell-based, Sendai virus stimulus, luciferase, 10K MLSCN set (AID 602276;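 active means inhibition at or above 50% at 10 µM; inactive means inhibition below 50%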;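 further: firefly luciferase from ISG56 promoter only with Renilla not read in this screen; 0% = Sendai virus plus DMSO and 100% = medium plus DMSO without virus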); conditions: HEK293 RL24 IRF3 luciferase reporter, at 10 µM, stronger effect = higher value
# [8] = inhibitors of poly I:C-induced TLR3 signaling, primary screen, cell-based, poly I:C stimulus, luciferase, 10K MLSCN set (AID 602277;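 active means inhibition of the reporter signal at or above 50%; inactive means inhibition below 50%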); conditions: HEK293-TLR3 RL24 IRF3 luciferase reporter, at 10 µM, stronger effect = higher value
# Voltage-gated potassium channel subunit beta-2 (Rattus norvegicus), sequence (P62483 whole entry, looked up): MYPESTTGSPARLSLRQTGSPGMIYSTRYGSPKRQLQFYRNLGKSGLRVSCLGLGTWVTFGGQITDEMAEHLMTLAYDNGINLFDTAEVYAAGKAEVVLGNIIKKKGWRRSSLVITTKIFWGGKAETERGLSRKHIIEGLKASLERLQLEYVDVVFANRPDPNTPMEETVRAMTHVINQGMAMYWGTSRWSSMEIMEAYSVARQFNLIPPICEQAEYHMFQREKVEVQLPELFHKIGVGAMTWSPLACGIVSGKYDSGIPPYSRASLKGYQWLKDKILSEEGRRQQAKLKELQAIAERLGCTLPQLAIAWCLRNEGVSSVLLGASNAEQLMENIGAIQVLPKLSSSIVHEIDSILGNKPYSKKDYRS
# Alpha-2C adrenergic receptor (Homo sapiens), sequence (P18825 whole entry, looked up): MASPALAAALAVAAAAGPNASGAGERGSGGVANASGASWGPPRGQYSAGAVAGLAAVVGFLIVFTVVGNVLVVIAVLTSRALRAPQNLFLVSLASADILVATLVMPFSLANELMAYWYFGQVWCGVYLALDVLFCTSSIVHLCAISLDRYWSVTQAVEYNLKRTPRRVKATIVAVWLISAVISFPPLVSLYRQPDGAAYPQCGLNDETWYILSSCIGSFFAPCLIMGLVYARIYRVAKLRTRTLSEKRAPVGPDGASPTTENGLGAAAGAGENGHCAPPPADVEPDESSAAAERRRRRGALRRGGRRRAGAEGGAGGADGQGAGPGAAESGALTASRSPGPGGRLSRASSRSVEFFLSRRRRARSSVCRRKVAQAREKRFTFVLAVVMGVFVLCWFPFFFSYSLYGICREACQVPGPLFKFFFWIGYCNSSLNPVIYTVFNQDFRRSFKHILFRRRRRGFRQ
Structure (SMILES),cell count [1],inhibition [1],inhibition of aggregation [2],nuclei count [2] [%],inhibition [3],nuclei count [3] [%],fluorescence slope [4],NADPH fluorescence slope [5],slope [6],inhibition [7],inhibition [8]
O=C(CSc1nnc2scc(-c3ccccc3)n12)Nc1nsc(-c2ccccc2)n1,673,-14.1% (inactive),2.8% (inactive),107,34.5% (inactive),97.5,-0.381 (inactive),1.4e-05 (inactive),0.00626 (inactive),9.78% (inactive),-32.6% (inactive)
COc1cc2c(N3CCOCC3)cc(O)c(CC(=O)Nc3ccccc3)c2cc1OC,217,2.5% (inactive),0.7% (inactive),107,-63.7% (inactive),101,-0.344 (inactive),-3.7e-06 (inactive),0.00641 (inactive),-3.63% (inactive),7.05% (inactive)
Cn1c2c(c(=O)n(C)c1=O)C(c1cccc(Br)c1)C1C(=O)c3ccccc3C1=N2 (centres undefined),720,-5.8% (inactive),2.7% (inactive),110,3.3% (inactive),109,-0.585 (inactive),-6.2e-05 (inactive),0.00438 (inactive),8.12% (inactive),12.5% (inactive)
CCOc1cc(C(=O)Nc2c3c(nn2C(C)(C)C)CS(=O)C3)cc(OCC)c1OCC (centres undefined),525,-16.3% (inactive),-15.3% (inactive),109,16.3% (inactive),122,-0.545 (inactive),2.6e-05 (inactive),0.00616 (inactive),6.91% (inactive),3.04% (inactive)
COc1cc(C)c(N)cc1C(C)C,422,-5.6% (inactive),5.2% (inactive),81.4,-41.7% (inactive),110,-0.589 (inactive),-1.8e-05 (inactive),0.00295 (inactive),12.9% (inactive),18.3% (inactive)
Cc1ccc(C)c(C(=O)CC2(O)C(=O)N(C)c3ccccc32)c1 (centres undefined),497,0.7% (inactive),-18% (inactive),106,-7% (inactive),122,-0.45 (inactive),-5.8e-05 (inactive),0.00346 (inactive),2.91% (inactive),33.7% (inactive)
CCOC(=O)c1c(C)[nH]c(C(=O)COC(=O)c2ccc(F)c(S(=O)(=O)N3CCOCC3)c2)c1C,376,4.8% (inactive),-173% (inactive),6.6,-27.2% (inactive),105,-0.6 (inactive),-5.1e-05 (inactive),0.00426 (inactive),5.38% (inactive),13.3% (inactive)
O=C(CSc1nnc(Cc2cc(=O)[nH]c(=O)[nH]2)n1-c1ccccc1)NCC1CCCO1 (centres undefined),398,1.1% (inactive),-3.9% (inactive),110,5.7% (inactive),102,-0.373 (inactive),3.5e-05 (inactive),0.00598 (inactive),10.3% (inactive),21.2% (inactive)
CC(=O)Nn1c(C)nnc1-n1nc(C)cc1C,594,-9.2% (inactive),11.6% (inactive),94.1,-52.4% (inactive),117,-0.474 (inactive),-9.2e-05 (inactive),0.00573 (inactive),5.42% (inactive),18.4% (inactive)
